PubChem BioAssay (EPA / NIEHS)
Calls of active or inactive are those of the source. The calls were made as follows: active = hit-call score of the fitted dose curve at least 0.9, where 1 is the maximum; inactive = score below 0.9.

Test: ATG_Sox_CIS: Attagene CIS-FACTORIAL HepG2 Assay for human SRY-box transcription factor (SOX) (AID 2282960)
Details: HepG2 Attagene cis-factorial SOX reporter, mRNA; actives raise or lower the signal
How it was run: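 Transient MRTU transfection of HepG2; 24 h compound incubation; TriZol RNA, oligo(dT) RT, PCR, 6-FAM primer extension, HpaI cut, CE. Bidirectional fit, DMSO = baseline.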

| SMILES | outcome | AC50 |
| --- | --- | --- |
| CC1(C)S[C@@H]2[C@H](NC(=O)[C@H](N)c3ccccc3)C(=O)N2[C@H]1C(=O)O | inactive |  |
| CCC(C)(CCC(C)C)C(=O)O (centres undefined) | inactive |  |
| Cc1cc(C)c(S(=O)(=O)O)cc1N=Nc1cc(S(=O)(=O)O)c2ccccc2c1O | inactive |  |
| CCCc1c(OCCCCc2nn[nH]n2)ccc(C(C)=O)c1O | inactive |  |
| Clc1ccccn1 | inactive |  |
| c1cc(N(CC2CO2)CC2CO2)ccc1Cc1ccc(N(CC2CO2)CC2CO2)cc1 (centres undefined) | inactive |  |
| CCCCCCOC(=O)CCCCCCCC(=O)OCCCCCC | inactive |  |
| CC1=NN(c2cc(Cl)c(S(=O)(=O)O)cc2Cl)C(=O)C1N=Nc1ccc(S(=O)(=O)O)cc1 (centres undefined) | inactive |  |
| O=C(O)Cc1c[nH]c2ccccc12 | inactive |  |
| CCCCCCCCCCC1CO1 (centres undefined) | inactive |  |
| NCc1ccccc1 | inactive |  |
| O=[N+]([O-])c1ccc2nc[nH]c2c1 | inactive |  |
| CCCCn1cc[n+](C)c1 | inactive |  |
| CC(C)CC(=O)O | inactive |  |
| C[Si](C)(C)O[Si](C)(C)O[Si](C)(C)C | inactive |  |
| Cc1cc(O)cc(C)c1Cl | inactive |  |
| CC(C)n1c(/C=C/[C@@H](O)C[C@@H](O)CC(=O)O)c(-c2ccc(F)cc2)c2ccccc21 | inactive |  |
| CC1=C(CC=O)C(C)(C)CCC1 | inactive |  |
| CC(O)(P(=O)(O)O)P(=O)(O)O | inactive |  |
| Cc1cccnc1 | inactive |  |

| SMILES | outcome | AC50 |
| --- | --- | --- |
| Cc1ccccc1S(N)(=O)=O | inactive |  |
| C=C(C)C(=O)OCC1CCCO1 (centres undefined) | inactive |  |
| OCCOCCOCCOCCOCCO | inactive |  |
| C1=CCC=C1 | inactive |  |
| CC(C)CC(=O)CC(C)CC(C)C (centres undefined) | inactive |  |
| CCCOCCC | inactive |  |
| CN(C)CCC(c1ccc(Cl)cc1)c1ccccn1 (centres undefined) | inactive |  |
| CN(C)CCCN1c2ccccc2CCc2ccc(Cl)cc21 |  | 11.1 µM (active) |
| CC/C=C\CC1=C(C)CCC1=O | inactive |  |
| C[C@H]1C[C@H]2[C@@H]3CCC4=CC(=O)C=C[C@]4(C)[C@@]3(F)[C@@H](O)C[C@]2(C)[C@@]1(O)C(=O)CO | inactive |  |
| COC(OC)C(C)c1ccccc1 (centres undefined) | inactive |  |
| F[B-](F)(F)F | inactive |  |
| COCCCN | inactive |  |
| CC1=CCCC(C)(C)C12CCC(C)O2 (centres undefined) | inactive |  |
| CC(=O)c1nccs1 | inactive |  |
| COc1ccccc1OCC(O)CO (centres undefined) | inactive |  |
| OCCN(CCO)c1cccc(Cl)c1 | inactive |  |
| O=C(O)c1nc(Cl)c(Cl)c(Cl)c1Cl | inactive |  |
| CC=CC(=O)O | inactive |  |
